# Assay outcomes deposited in PubChem BioAssay by several laboratories.
# Rows were chosen to be rich in hits. Some 22% of all compounds tested hit in one or more screens of this group.
# CYP2C9 activ = human CYP2C9 activators, primary screen, biochemical, luminescence; activation factor at 5 µM; Cytochrome P450 2C9 (Homo sapiens), P11712; actives 1.4% (n = 96,000); AID 1024, 2008; recombinant CYP2C9, luciferin-H conversion; active compounds read high; factor 1 = untreated enzyme, 0 = blocked;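 active = activation factor of 2 or more for CYP2C9 at a 5 µM dose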
# Target sequence (P11712 whole entry, looked up): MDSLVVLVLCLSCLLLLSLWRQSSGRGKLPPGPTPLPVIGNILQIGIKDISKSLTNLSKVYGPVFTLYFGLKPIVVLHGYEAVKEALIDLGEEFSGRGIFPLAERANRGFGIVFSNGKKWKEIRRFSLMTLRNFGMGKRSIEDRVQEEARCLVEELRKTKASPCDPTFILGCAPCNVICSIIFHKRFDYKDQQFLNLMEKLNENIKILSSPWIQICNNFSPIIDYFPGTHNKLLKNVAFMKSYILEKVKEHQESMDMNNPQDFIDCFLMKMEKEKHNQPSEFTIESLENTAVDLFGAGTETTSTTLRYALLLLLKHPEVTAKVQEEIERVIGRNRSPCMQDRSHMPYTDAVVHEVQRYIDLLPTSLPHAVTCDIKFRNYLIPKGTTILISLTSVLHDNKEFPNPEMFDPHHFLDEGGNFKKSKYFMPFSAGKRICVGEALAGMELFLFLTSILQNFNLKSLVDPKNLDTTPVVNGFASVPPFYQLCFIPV
# CYP2C19 act = human CYP2C19 activators, primary screen, biochemical, luminescence; recombinant CYP2C19, luciferin-H EGE luminescence; active compounds read high; 0 = fully inhibited enzyme, 1 = untreated enzyme; activation factor at 5 µM; 96,000 tested, under 10 active; Cytochrome P450 2C19 (Homo sapiens), P33261; AID 1025, 2008;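 active = activation factor of at least 2 at 5 µM in the primary screen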
# CYP2C19 inhib = blockers of cytochrome P450 2C19 activity – biochemical, luminescence, ADME assay, primary screen | actives 21% (n = 96,000) | P33261 | inhibition, % at 5 µM | AID 778, 2007 | CYP2C19 Supersomes, luciferin-H EGE luminescence, 30 min;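 active = CYP2C19 inhibition above a set limit at 5 µM in the primary screen, cut at about 50% in these data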
# CYP2C9 inh = blockers of cytochrome P450 2C9 activity – biochemical, luminescence, ADME assay, primary screen; P11712; CYP2C9 Supersomes, luciferin-H conversion; inhibition, % at 5 µM; actives 20% (n = 96,000); AID 777, 2007;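 active = blocking of liver enzyme CYP2C9 beyond about 50% at 5 µM, limit read from the data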
# Measles CPE = compounds protecting cells from measles virus cytopathic effect, primary screen, measles RdRp inhibitor project, single point, MLSMR library, absorbance. protection (pct of control), % at 4 µM. Measles virus-infected cells, CPE protection. actives 1.5% (n = 140,000). AID 841, 2007; in the data active = protection mostly above about 24%, no sharp cut-off; inactive = mostly below about 26%
# A number is an active result; . = inactive; / = no result shown.
SMILES,CYP2C9 activ,CYP2C19 act,CYP2C19 inhib,CYP2C9 inh,Measles CPE
C[N+]1(CCCCCCC(=O)/C=N/O)CCCCCC1,.,.,.,.,32
COc1ccc(-c2noc(CCC(=O)Nc3cc(OC)ccc3OC)n2)cc1,.,.,98,82,.
Brc1ccccc1-c1nnc(COc2cccc3cccnc23)o1,2.9,.,91,.,.
COc1ccc(OC)c(NC(=O)CSc2nnnn2-c2ccc3c(c2)OCO3)c1,.,.,.,.,.
COc1ccc(CCN(CC(=O)NC2CCCC2)C(=O)CCC(=O)Nc2cc(C)on2)cc1OC,.,.,.,.,22
COc1ccc(CCNC(=O)c2c[nH]c3ccccc3c2=O)cc1OC,.,.,50.0,.,.
CCn1cc(/C=N\NC(=O)c2c[nH]c3ccccc23)c(C)n1,/,/,/,/,.
COc1ccc(CN(C(=O)c2cnccn2)C(C(=O)Nc2ccc(F)cc2)c2ccccc2)cc1 (configuration not stated),/,/,/,/,.
NC(=O)C(CC(=O)O)NC(=O)[C@@H]1CCCNc2c(I)cc([N+](=O)[O-])cc2C(=O)N[C@@H](CO)C(=O)N[C@@H](Cc2ccc(O)cc2)C(=O)N1 (some centres not stated),/,/,/,/,.
Cc1ccc(NC(=O)CS(=O)(=O)c2c[nH]c3ccccc23)c(C)c1,.,.,75,.,.
CC1CC(C)CN(C(=O)Cn2c(=O)n(CCCCC(=O)NCc3ccco3)c(=O)c3ccccc32)C1 (configuration not stated),.,.,.,79,.
CC(=O)/C(=C/Nc1ccc(Oc2ccccc2)cc1)c1ccccc1,.,.,68,89,.
O=C(N/N=C/c1cn(-c2ccccc2)nc1-c1ccc(F)cc1)c1ccc2c(c1)OCO2,.,.,.,64.4,.
COC(=O)c1ccccc1N1C(=O)C2C(C1=O)[C@H]1C=C[C@@H]2C1 (some centres not stated),.,.,.,.,101
CCC(C)(C)NC(=O)C(c1ccc(C)cc1)N(Cc1ccco1)C(=O)CCC(=O)Nc1nccs1 (configuration not stated),.,.,.,.,.
CCCN1C2=NCCN2c2ccccc21,.,.,.,.,45
N#Cc1cccc(C(c2nnnn2C2CCCC2)N2CCC(Cc3ccccc3)CC2)c1 (configuration not stated),/,/,/,/,.
CCN(CC)S(=O)(=O)c1cccc(NC(=O)COC(=O)CCc2nc3ccccc3s2)c1,2.3,.,.,.,.
Cc1nc(SCC(=O)c2ccccc2)n[nH]1,.,.,.,52,.
COc1cccc(C(CC(=O)Nc2cccc3ccccc23)NC(=O)c2ccccc2)c1 (configuration not stated),.,.,.,81.0,.
COC(=O)C/C=C/[C@@H](C)[C@@H](/C=N/OC[C@@H](C)[C@H](OCc1ccccc1)C(C)C)NS(=O)(=O)c1ccc(C)cc1,/,/,/,/,.
O=C(c1cccs1)N1CCc2ccccc21,.,.,.,.,.
CN(C)c1ccc(/C=N\NC(=S)SCN2C(=O)C3CCC(C)(C2=O)C3(C)C)cc1 (configuration not stated),/,/,/,/,.
CN(C)c1ccc(P(=O)(OCc2ccccc2)C(O)c2ccncc2)cc1 (configuration not stated),.,.,66,63,.
CC(C)n1cnc2cc(NCc3ccccn3)ccc21,.,.,.,.,.
SMILES,CYP2C9 activ,CYP2C19 act,CYP2C19 inhib,CYP2C9 inh,Measles CPE
CC(CCc1ccccc1)NC(=O)c1ccccc1 (configuration not stated),.,.,66,91,.
O=S(=O)(c1ccc(Br)s1)N1CCN(c2ncccn2)CC1,.,.,.,61,.
COCCNC(=O)/C(C#N)=C1\N=C(N)c2ccccc21,/,/,/,/,.
CC(C)(C)c1cc(C(=O)N2CCN(c3ncccn3)CC2)ccn1,.,.,.,.,.
COc1ccc(S(=O)(=O)N(Cc2ccccc2)Cc2nc(-c3ccccc3)no2)cc1,.,.,87,92,.
CCN(CC)C(=O)Cn1nc(C)c2ccccc2c1=O,.,.,.,.,.
Cc1c(Cl)c(C(=O)NNC(=S)NCc2ccco2)nn1C,/,/,/,/,.
Cc1cc(/C=N/n2cnnc2)c(C)n1-c1ccc(C(=O)O)cc1,.,.,.,.,.
CCc1nc(SCc2ccccn2)c2c(=O)n(C)c(=O)n(C)c2n1,/,/,/,/,.
Clc1ccccc1CSc1nncn1NC/C=C/c1ccccc1,/,/,/,/,.
CCCCc1nnc(NC(=O)C2CC(=O)N(c3ccc4c(c3)OCCO4)C2)s1 (configuration not stated),/,/,/,/,.
Cc1cc(C(=O)CSc2nnc(-c3cccs3)n2Cc2ccccc2)c(C)n1C,.,.,.,.,.
Cc1noc(C)c1CSCC(=O)NC1=NCCS1,.,.,.,.,/
COc1ccc(C(=O)NCc2nnc(SC)n2C2CCCCC2)cc1,/,/,/,/,.
O=C(CN(Cc1ccco1)C(=O)CCC(=O)Nc1nccs1)NCc1ccccc1,/,/,/,/,.
Cc1sc2c(=O)n3c(nc2c1C(=O)NCCCN1CCOCC1)CCCCC3,.,.,85.5,90.4,.
CCCCCCc1ccc(OCC(=O)OC)cc1OCC(=O)OC,.,.,.,.,.
Cc1ccc(C)c(CSc2nnc([C@@H](N)C(C)C)o2)c1,.,.,100,.,.
CC(=O)c1ccccc1OCCn1nnc(-c2ccc(C)cc2)n1,/,/,/,/,.
CCOC(=O)N1CCN(C(=O)CN2C(=O)COc3ccc(C(C)(C)C)cc32)CC1,.,.,.,.,.
N#CC(C(=O)c1ccco1)c1ccccn1 (configuration not stated),.,.,.,.,.
O=C1CCCCC1C(Nc1ccc(Br)cc1)c1ccccc1 (configuration not stated),.,.,.,61.5,.
COc1cccc(N2C(=O)C(c3ccccc3)=C(c3nc4ccccc4s3)C2NC(C)=O)c1 (configuration not stated),.,.,56,51,.
COc1ccc(OCC(=O)N/N=C(/C)Cc2ccccc2)cc1,/,/,/,/,.
O=P(O)(CCc1ccncc1)CN1CCCCC1,.,.,.,.,.
SMILES,CYP2C9 activ,CYP2C19 act,CYP2C19 inhib,CYP2C9 inh,Measles CPE
CC(C)CNS(=O)(=O)c1ccc(OCC(=O)Nc2ccc3c(c2)OCCO3)cc1,/,/,/,/,.
O=C(Nc1ccccc1)N(Cc1cccs1)C1CCCC1,.,.,51,85,.
CCOc1ccc(-c2cc(CCCC(=O)NCc3ccc(C)cc3)no2)cc1,.,.,.,53,.
COc1ccc(-c2noc(CCC(=O)Nc3cc(Cl)c(OC)cc3OC)n2)cc1,.,.,82,54,.
CCOc1ccccc1C(=O)N[C@H](C(=O)OCc1cc([N+](=O)[O-])cc2c1OCOC2)C(C)C,/,/,/,/,.
CCOc1cc(C)c(Cl)cc1S(=O)(=O)NCCOC,/,/,/,/,.
O=C(CN1C(=O)C2C3C=CC(C3)C2C1=O)N1CC=C(c2ccccc2)CC1 (configuration not stated),.,.,.,.,.
CC(CC(=O)NCC1CCCO1)c1ccccc1 (configuration not stated),/,/,/,/,.
COc1ccc(Cl)cc1C(=O)NNC(=O)c1cccnc1,.,.,.,.,.
Cc1nnc(SCC(=O)NNC(=O)CC#N)[nH]c1=O,/,/,/,/,.
COCCNc1oc(-c2ccc(F)cc2)nc1C#N,.,.,.,.,.
O=[N+]([O-])c1ccc(O)c(-c2nc(-c3ccccc3)c(-c3cccs3)[nH]2)c1,.,.,.,92,.
O=C(NCC1CCCO1)c1onc(CSc2cccc(Cl)c2)c1C(=O)O (configuration not stated),.,.,.,54.7,.
